Test results reported in the supplement of paper PMC11732987, “Enantioselective OTUD7B fragment discovery through chemoproteomics screening and high-throughput optimisation” (Communications Chemistry, 2025).

Assays:
Test in all cases: log2 ratio of Biotin-Ahx-Ub-VS probe labelling (fragment/DMSO); higher = less target engagement (more negative = stronger competition), active = hit call of the paper (q ≤ 0.05, log2 ratio ≤ -1)
Conditions in all cases: compound concentration: 200 uM; treatment time: 3 h
[1] = target: USP34 (UniProt Q70CQ2)
Sequence of USP34 (Q70CQ2 whole entry, the tested form may be a part): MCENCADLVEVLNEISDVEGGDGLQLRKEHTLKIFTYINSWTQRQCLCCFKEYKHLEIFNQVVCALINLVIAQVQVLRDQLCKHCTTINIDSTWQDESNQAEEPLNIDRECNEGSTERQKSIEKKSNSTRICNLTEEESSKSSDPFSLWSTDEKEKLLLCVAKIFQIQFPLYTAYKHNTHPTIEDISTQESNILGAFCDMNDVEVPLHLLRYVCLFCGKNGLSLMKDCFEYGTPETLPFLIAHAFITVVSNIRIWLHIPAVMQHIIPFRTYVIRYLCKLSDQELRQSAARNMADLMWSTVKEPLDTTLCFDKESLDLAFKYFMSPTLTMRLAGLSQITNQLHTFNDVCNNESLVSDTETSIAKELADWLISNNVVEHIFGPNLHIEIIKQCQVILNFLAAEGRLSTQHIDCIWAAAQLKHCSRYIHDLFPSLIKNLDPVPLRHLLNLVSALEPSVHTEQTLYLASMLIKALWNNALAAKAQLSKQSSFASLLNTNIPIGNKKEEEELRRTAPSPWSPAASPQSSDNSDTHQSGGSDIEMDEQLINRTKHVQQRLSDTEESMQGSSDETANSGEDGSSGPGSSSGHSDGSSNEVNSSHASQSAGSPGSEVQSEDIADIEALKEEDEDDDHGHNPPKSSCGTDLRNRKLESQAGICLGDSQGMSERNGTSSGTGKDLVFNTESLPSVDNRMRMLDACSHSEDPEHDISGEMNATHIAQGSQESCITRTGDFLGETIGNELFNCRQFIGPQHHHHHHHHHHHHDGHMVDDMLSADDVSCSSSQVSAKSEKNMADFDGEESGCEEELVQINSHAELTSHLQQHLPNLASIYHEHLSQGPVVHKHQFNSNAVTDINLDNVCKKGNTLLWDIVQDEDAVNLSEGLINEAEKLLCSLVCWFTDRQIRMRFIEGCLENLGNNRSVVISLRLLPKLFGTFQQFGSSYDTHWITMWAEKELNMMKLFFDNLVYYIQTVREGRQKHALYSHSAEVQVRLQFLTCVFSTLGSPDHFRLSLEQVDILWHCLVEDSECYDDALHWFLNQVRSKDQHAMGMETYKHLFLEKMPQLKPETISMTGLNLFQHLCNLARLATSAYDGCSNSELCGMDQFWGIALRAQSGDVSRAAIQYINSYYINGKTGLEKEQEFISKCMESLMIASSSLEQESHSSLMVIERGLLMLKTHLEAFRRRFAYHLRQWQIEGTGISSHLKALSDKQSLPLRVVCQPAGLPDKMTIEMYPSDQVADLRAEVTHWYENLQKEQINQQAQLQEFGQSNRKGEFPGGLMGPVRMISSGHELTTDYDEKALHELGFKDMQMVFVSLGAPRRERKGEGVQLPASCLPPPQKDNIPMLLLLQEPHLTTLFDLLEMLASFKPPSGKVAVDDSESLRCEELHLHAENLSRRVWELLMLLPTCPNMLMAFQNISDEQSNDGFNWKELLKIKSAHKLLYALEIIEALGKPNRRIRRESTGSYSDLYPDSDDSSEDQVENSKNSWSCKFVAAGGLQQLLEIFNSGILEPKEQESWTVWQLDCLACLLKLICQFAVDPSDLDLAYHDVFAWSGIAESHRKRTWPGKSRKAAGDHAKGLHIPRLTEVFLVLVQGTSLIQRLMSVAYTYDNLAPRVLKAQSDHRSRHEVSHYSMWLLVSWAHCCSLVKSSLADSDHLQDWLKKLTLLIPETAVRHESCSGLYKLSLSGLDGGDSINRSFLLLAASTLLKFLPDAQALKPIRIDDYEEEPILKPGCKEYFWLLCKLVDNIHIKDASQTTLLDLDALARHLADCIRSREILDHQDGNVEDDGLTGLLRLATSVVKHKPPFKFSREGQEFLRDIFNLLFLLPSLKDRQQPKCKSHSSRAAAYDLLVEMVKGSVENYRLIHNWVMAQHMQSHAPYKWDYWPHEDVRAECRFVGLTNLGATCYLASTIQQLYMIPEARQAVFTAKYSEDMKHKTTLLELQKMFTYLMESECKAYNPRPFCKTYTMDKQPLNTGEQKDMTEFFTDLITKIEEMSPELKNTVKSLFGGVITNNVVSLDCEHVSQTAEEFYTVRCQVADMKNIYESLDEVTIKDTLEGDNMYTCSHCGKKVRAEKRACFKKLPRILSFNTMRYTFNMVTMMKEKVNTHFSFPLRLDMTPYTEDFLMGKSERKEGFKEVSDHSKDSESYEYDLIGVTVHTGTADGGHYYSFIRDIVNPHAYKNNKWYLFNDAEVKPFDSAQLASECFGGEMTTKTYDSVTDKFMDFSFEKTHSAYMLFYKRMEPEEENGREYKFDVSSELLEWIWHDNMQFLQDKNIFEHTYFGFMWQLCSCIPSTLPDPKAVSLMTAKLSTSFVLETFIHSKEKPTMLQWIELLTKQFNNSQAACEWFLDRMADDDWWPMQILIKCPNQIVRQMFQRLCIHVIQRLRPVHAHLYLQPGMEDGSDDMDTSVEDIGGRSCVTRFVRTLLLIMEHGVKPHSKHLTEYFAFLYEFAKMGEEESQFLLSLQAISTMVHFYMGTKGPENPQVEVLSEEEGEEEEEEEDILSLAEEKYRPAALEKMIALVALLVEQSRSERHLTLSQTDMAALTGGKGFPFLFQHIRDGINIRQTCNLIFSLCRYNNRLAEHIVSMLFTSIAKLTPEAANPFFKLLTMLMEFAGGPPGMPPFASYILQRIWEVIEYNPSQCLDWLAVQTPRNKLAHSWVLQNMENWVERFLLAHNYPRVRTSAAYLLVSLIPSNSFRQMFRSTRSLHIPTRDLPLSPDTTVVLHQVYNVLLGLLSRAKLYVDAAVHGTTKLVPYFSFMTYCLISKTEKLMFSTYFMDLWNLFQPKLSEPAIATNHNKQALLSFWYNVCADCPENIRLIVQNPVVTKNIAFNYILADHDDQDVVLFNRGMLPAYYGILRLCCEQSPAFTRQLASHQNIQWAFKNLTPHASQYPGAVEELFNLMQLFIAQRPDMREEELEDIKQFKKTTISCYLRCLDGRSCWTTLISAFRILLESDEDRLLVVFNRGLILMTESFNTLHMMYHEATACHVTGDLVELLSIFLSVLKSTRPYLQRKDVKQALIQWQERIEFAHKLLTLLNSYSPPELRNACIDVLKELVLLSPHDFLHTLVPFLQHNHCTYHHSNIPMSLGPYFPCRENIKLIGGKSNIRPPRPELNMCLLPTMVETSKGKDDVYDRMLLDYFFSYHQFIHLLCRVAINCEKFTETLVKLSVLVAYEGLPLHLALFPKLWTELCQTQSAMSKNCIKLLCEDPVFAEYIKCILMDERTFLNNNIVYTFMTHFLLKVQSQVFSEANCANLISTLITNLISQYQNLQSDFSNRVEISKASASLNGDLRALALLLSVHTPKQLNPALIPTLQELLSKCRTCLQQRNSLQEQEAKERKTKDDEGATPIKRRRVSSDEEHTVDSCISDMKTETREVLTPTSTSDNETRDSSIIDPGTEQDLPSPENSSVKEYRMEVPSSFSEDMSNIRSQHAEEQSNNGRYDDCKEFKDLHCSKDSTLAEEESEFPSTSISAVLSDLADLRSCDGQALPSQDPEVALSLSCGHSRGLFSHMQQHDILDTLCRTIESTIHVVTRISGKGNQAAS
In short: (§1)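 Each value is an average log2 ratio of fragment to vehicle, tested by unpaired t-test. The underlying Spectronaut label-free quantities were global-median-normalised, and only proteins with ≥2 unique peptides were included. Triplicate HEK293T lysate samples (495 µg) were exposed to fragment at 200 µM or vehicle for 3 h, then to Biotin-Ahx-Ub-VS at 0.5 µM final for 1 h, before NeutrAvidin enrichment of labelled DUBs, LysC and trypsin digestion, and diaPASEF LC-MS/MS.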

[2] = target: T1, USP36 (UniProt Q9P275)
T1 sequence (whole entry): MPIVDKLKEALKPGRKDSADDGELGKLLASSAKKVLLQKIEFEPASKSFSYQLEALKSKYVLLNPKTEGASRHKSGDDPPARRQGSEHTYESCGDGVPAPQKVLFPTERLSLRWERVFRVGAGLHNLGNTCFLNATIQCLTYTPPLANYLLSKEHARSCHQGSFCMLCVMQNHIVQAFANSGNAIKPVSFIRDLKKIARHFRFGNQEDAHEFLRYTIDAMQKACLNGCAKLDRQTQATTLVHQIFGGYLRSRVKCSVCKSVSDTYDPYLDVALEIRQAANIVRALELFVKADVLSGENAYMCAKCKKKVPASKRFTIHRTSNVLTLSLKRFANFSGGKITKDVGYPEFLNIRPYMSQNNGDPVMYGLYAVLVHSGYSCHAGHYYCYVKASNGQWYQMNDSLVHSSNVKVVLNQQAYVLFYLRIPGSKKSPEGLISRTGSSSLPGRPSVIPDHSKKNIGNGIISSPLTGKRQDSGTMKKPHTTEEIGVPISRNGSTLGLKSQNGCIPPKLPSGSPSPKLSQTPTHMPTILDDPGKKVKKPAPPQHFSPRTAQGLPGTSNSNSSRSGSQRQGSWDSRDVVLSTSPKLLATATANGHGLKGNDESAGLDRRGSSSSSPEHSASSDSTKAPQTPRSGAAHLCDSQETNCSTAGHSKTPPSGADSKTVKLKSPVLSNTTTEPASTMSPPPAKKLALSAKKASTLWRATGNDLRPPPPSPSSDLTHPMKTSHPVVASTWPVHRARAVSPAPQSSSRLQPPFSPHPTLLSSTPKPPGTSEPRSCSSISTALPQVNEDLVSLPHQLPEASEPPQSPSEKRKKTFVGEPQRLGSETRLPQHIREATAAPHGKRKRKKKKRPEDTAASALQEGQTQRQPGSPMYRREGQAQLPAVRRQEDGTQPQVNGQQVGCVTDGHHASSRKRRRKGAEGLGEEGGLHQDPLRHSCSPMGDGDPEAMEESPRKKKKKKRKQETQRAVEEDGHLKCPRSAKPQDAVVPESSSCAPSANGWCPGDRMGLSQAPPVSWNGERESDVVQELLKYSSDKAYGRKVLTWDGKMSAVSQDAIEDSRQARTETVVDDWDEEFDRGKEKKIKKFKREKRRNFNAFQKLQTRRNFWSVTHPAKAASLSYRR
In short: as §1

[3] = target: T2, USP38 (UniProt Q8NB14)
T2 sequence (whole entry): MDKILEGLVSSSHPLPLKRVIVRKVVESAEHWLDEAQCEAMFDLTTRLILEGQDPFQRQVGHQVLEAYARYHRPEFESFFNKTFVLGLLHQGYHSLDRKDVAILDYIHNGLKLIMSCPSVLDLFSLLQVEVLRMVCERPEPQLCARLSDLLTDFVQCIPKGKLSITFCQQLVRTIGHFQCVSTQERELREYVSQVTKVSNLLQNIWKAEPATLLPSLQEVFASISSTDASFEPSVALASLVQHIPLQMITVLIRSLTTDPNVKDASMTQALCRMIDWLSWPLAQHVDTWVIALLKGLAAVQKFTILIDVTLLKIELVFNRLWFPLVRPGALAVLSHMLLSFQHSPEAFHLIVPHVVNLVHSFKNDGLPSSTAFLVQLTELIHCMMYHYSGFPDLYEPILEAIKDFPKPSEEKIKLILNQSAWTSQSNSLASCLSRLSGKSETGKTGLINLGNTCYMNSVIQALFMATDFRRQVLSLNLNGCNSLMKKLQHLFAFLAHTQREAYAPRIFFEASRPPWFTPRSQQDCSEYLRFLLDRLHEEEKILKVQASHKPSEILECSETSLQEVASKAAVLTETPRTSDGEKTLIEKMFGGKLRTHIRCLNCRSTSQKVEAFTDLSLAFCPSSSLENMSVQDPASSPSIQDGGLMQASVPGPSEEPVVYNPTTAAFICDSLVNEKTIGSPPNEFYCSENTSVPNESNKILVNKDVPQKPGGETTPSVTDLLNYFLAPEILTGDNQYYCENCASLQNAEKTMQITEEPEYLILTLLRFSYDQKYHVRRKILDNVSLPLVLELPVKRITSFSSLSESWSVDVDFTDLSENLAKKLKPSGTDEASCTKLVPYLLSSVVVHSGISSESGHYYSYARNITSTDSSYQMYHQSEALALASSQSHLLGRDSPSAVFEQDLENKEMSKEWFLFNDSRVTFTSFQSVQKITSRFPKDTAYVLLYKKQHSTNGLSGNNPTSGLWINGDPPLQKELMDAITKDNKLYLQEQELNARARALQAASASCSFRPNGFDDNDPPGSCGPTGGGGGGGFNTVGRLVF
In short: as §1

[4] = target: T3, USP39 (UniProt Q53GS9)
T3 sequence (whole entry): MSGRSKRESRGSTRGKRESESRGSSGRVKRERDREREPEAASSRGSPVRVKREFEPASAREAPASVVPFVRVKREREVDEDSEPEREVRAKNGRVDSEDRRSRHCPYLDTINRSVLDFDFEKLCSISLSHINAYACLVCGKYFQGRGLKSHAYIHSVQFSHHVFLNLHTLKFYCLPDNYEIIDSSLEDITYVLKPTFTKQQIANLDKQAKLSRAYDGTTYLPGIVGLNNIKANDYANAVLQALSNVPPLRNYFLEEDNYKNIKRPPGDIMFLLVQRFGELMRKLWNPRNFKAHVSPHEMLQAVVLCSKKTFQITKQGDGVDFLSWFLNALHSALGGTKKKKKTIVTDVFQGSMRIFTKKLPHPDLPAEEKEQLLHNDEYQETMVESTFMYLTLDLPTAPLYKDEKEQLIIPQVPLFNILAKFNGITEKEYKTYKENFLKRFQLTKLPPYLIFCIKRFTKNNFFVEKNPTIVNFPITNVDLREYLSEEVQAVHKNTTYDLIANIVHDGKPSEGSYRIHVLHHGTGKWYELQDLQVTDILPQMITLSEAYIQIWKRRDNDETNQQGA
In short: as §1

[5] = target: T4, USP4 (UniProt Q13107)
T4 sequence (whole entry): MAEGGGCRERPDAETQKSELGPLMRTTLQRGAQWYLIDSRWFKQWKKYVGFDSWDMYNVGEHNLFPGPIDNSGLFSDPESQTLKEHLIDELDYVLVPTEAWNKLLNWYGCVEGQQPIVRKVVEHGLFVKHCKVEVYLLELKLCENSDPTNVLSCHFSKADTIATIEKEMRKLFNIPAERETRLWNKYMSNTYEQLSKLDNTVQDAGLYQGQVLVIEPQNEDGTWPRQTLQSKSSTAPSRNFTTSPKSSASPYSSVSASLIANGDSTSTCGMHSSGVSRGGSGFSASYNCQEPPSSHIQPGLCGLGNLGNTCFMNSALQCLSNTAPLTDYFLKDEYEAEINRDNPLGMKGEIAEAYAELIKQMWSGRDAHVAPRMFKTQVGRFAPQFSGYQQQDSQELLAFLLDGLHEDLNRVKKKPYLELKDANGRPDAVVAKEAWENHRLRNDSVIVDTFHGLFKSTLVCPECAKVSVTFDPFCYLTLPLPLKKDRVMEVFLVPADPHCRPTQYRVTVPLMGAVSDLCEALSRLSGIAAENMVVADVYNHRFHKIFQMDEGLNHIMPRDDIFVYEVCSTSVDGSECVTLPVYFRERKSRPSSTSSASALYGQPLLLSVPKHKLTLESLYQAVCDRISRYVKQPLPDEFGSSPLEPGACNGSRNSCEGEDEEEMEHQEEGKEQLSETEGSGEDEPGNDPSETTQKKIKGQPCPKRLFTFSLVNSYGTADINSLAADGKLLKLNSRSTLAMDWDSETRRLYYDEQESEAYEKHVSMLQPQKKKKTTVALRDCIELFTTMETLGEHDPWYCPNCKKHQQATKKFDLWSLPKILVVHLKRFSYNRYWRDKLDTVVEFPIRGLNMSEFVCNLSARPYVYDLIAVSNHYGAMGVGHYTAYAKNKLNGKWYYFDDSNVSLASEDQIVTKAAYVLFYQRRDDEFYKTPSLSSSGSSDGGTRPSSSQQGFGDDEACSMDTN
In short: as §1

Measured: log2 ratio of Biotin-Ahx-Ub-VS probe labelling

O=C(CCl)Nc1cc2c(cc1Cl)OCCO2
inactive: [1] -0.393 | [2] 0.206 | [3] -0.183 | [4] -0.137 | [5] 0.122
